Calls of active or inactive are those of the source. The calls were made as follows: active = hit-call score of the fitted dose curve at least 0.9, where 1 is the maximum; inactive = score below 0.9.
Read-out: Tumor necrosis factor (Homo sapiens) (UniProt P01375)
Assay: BSK_BT_xTNFa: BioMAP Diversity Plus: BT Assay for Tumor necrosis factor alpha (TNF-alpha) Biomarker Activity (AID 2284230)
Conditions: primary human B cells with PBMC
Protocol: BSK_BT is a cell-based, multiplexed-readout assay that uses B cell and peripheral blood mononuclear cells, a human vascular primary cell co-culture, with measurements taken at 24 hours after chemical dosing in a microplate: 96-well plate.BSK_BT_xTNFa is an assay component of the BSK_BT assay. It measures secreted TNF-alpha related to regulation of gene expression using LumineX xMAP technology.Data from the assay component BSK_BT_xTNFa was analyzed at the endpoint, BSK_BT_xTNFa, in the positive analysis fitting direction relative to DMSO as the negative control and baseline of activity. Using a type of cytokine quantitation reporter, gain or loss-of-signal activity can be used to understand protein changes. To generalize the intended target to other relatable targets, this assay endpoint is annotated to the 'cytokine' intended target family, where the subfamily is 'inflammatory factor'.
The levels of cell surface (or secreted, indicated by the prefix "s") biomarker endpoints were measured by ELISA. Overt cytotoxicity to cells in confluent adherent cultures (all systems other than the BT system) was assessed by measuring total protein levels using sulforhodamine B (SRB) staining in parallel cultures at the time of biomarker measurements, indicated as SRB endpoints. For proliferation assays for adherent cell types, individual cell types are cultured at sub-confluence and relative cell numbers quantified by SRB staining at time points optimized for each system (48 h: 3C and CASM3C systems; 72 h: BT and HDF3CGF systems; 96 h: SAg system). SRB was performed by staining cells with 0.1% SRB after fixation with 10% TCA and reading wells at 560 nm.Viability and proliferation of PBMC (T cells) was quantified by Alamar Blue reduction for the SAg and BT systems. For PBMC viability (referred to as PBMC Cytotoxicity within the assay endpoint names), cells were plated (75,000/well in a 96-well plate) and then chemical samples added for 1 h before addition of activators, SEB and TSST-1 (20 ng/mL final concentration each). Cells were incubated for 90 h. Then, Alamar Blue (20 uL/well) (Invitrogen, Cat DAL1100) was added for 6 h, and the plates were read with a fluorescence microplate reader at 546/580 nm (excitation/emission). For PBMC proliferation, cells were plated and activated as above but incubated for only 16 h prior to addition of Alamar Blue. Plates were read after 6 h.

Chain of Tumor necrosis factor (Homo sapiens) (P01375 whole entry, looked up): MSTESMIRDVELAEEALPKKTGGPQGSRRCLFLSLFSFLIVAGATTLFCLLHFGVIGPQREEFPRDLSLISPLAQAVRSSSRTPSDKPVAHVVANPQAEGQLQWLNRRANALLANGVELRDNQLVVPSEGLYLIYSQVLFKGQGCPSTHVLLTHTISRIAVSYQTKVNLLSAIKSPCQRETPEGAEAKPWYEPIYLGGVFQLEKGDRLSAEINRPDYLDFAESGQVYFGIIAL

Structure (SMILES) | outcome | AC50
CCn1c2ccccc2c2cc(N)ccc21 | inactive | –
Nc1cc([N+](=O)[O-])ccc1Cl | inactive | –
CCCCC(CC)COCCC#N (stereo not drawn) | inactive | –
CC(=O)O[C@]1(C(C)=O)CC[C@H]2[C@@H]3C[C@H](C)C4=CC(=O)CC[C@]4(C)[C@H]3CC[C@@]21C | inactive | –
Cc1ccc2n[nH]nc2c1 | inactive | –
COC(=O)c1ccc(C)cc1 | inactive | –
c1ccc2c(c1)c1cccc3ccc4cccc2c4c31 | inactive | –
CC(=O)Nc1ccccc1O | inactive | –
CCc1c(C)cc(N)c(CC)c1N | inactive | –
CN(CCOc1ccc(CC2SC(=O)NC2=O)cc1)c1ccccn1 (stereo not drawn) | inactive | –
CCCCC/C=C/C=C/C=O | – | 35.7 µM (active)
CC(=O)/C=C/C1=C(C)CCCC1(C)C | inactive | –
O=C(O)c1cn(-c2ccc(F)cc2)c2cc(N3CCNCC3)c(F)cc2c1=O | inactive | –
C#C[C@]1(O)CC[C@H]2[C@@H]3CCC4=Cc5oncc5C[C@]4(C)[C@H]3CC[C@@]21C | – | 33.7 µM (active)
CNC[C@H](O)c1cccc(O)c1 | inactive | –
CCCCCCCCC=O | inactive | –
CC1COc2ccccc2N1C(=O)C(Cl)Cl (stereo not drawn) | inactive | –
N#Cc1ccc(CC(=NNC(=O)Nc2ccc(OC(F)(F)F)cc2)c2cccc(C(F)(F)F)c2)cc1 | inactive | –
O=P(c1ccccc1)(c1ccccc1)c1ccccc1 | inactive | –

Structure (SMILES) | outcome | AC50
O=C(O)C[C@H](O)C[C@H](O)/C=C/c1c(C2CC2)nc2ccccc2c1-c1ccc(F)cc1 | – | 3 µM (active)
CC(C)Oc1ccccc1O | inactive | –
C=C(C)C(=O)O[C@H]1C[C@@H]2CC[C@@]1(C)C2(C)C | inactive | –
CCCCCCCCCCCCCCCCCC(=O)OCC(CC)CCCC (stereo not drawn) | inactive | –
O=C1CCCCCCCCCCCCCCO1 | – | 35.8 µM (active)
O=C(O)c1cn(C2CC2)c2cc(N3CCNCC3)c(F)cc2c1=O | inactive | –
C=C[Si](OCC)(OCC)OCC | inactive | –
c1ccc2sc(SN(C3CCCCC3)C3CCCCC3)nc2c1 | inactive | –
O=C1OC2(c3cc(Br)c(O)c(Br)c3Oc3c2cc(Br)c(O)c3Br)c2c(Cl)c(Cl)c(Cl)c(Cl)c21 | – | 13.2 µM (active)
O=C=NC1CCC(CC2CCC(N=C=O)CC2)CC1 (stereo not drawn) | inactive | –
BrC1CCC(Br)C(Br)CCC(Br)C(Br)CCC1Br (stereo not drawn) | – | 28.2 µM (active)
CC(C)(COC(=O)c1ccccc1)COC(=O)c1ccccc1 | inactive | –
CCCCCCCCCC=O | inactive | –
Cc1ccc(Nc2ccc(O)c3c2C(=O)c2ccccc2C3=O)cc1 | inactive | –
CCCCC(CC)COC(=O)/C=C\C(=O)OCC(CC)CCCC (stereo not drawn) | inactive | –
O=[N+]([O-])c1cc(C(F)(F)F)ccc1Cl | inactive | –
CC(C)c1ccc(C(C)C)cc1 | inactive | –
Cc1ccc(O)c(C(C)(C)C)c1 | inactive | –
CC1CCC(C(C)CS)CC1S (stereo not drawn) | inactive | –
